Targets with a hit are over-represented here; the source holds about 8,800 in all. About 0.5% of all pairs of compound and target were hits.
Tests used:
Assay in all cases: log2 fold change, soluble protein after heating vs DMSO (PISA); higher = thermal stabilisation; K562 lysate, 10 uM; active = over 0.2 and 3.5 SD of the protein, either way, in both replicates (recomputed)
erlotinib = compound: C#Cc1cccc(Nc2ncnc3cc(OCCOC)c(OCCOC)cc23)c1 [erlotinib]
Procedure, shortened: (§1)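 Quantification was by TMTpro 16plex LC-MS/MS with equalised channel sums, applied to the supernatant after 21,000xg for 90 min. Samples were crude K562 extract at 1 mg/mL protein in PBS pH 7.4 with 1 mM MgCl2, treated with 10 μM compound for 30 min, heated for 3 min across 48°C-58°C, pooled and brought to 0.5% NP-40 at 4°C. Values are log-two fold changes in thermal stability relative to solvent controls, from duplicates.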

[1] = compound: C/C(=N\NC(=O)C1=CC(=CC=C1)S(=O)(=O)N2CCOCC2)/C3=C(C=CC(=C3)Cl)O
Procedure, shortened: as §1

[2] = compound: C1=CC(=CC=C1C2=NC3=C(N2)C=C(C=C3)C(=O)N)OC4=CC=C(C=C4)Cl
Procedure, shortened: as §1

[3] = compound: C1=CC2=C(C=CC(=C2)/C=C\3/C(=O)NC(=NCC4=CC=CS4)S3)N=C1
Procedure, shortened: as §1

[4] = compound: C1=CC2=NC=CN=C2C=C1/C=C/3\C(=O)NC(=O)S3
Procedure, shortened: as §1

[5] = compound: C1=CC=C(C=C1)C2=NC(=C(N2)C3=CC=NC=C3)C4=CC(=C(C=C4)Cl)O
Procedure, shortened: as §1

[6] = compound: C1=CC=C2C(=C1)C3=NNC4=CC=CC(=C43)C2=O
Procedure, shortened: as §1

[7] = compound: C1CCN(C1)C(=O)NC2=CC=CC(=C2)NC3=NC=C(C(=N3)NCCC4=CN=CN4)Br
Procedure, shortened: as §1

[8] = compound: C1CN(CCC1(CC2=CC=C(C=C2)Cl)N)C3=NC=NC4=C3C=CN4
Procedure, shortened: as §1

IRAK-1-4 Inhibitor I = compound: C1COCCN1CCN2C3=CC=CC=C3N=C2NC(=O)C4=CC(=CC=C4)[N+](=O)[O-] [IRAK-1-4 Inhibitor I]
Procedure, shortened: as §1

ibrutinib = compound: C=CC(=O)N1CCC[C@@H](n2nc(-c3ccc(Oc4ccccc4)cc3)c3c(N)ncnc32)C1 [ibrutinib]
Procedure, shortened: as §1

[9] = compound: CC(=O)c1cnc2ccc(-c3cc(Cl)c(O)c(Cl)c3)nc2c1N[C@H]1CC[C@H](CN(C)C)CC1
Procedure, shortened: as §1

ralimetinib = compound: CC(C)(C)Cn1c(N)nc2ccc(-c3[nH]c(C(C)(C)C)nc3-c3ccc(F)cc3)nc21 [ralimetinib]
Procedure, shortened: as §1

[10] = compound: CC(C)(O)CC(=O)NCCn1ccc2ncnc(Nc3ccc(Oc4cccc(C(F)(F)F)c4)c(Cl)c3)c21
Procedure, shortened: as §1

[11] = compound: CC(C)C1=C2N=C(C=C(N2N=C1)NCC3=CC=CC=C3)NCCCCCCN
Procedure, shortened: as §1

[12] = compound: CC1=C(C(CC(=O)N1)C2=CC=C(C=C2)C(F)(F)F)C(=O)NC3=C(C=C4C(=C3)C=NN4)F
Procedure, shortened: as §1

[13] = compound: CC1=C(C2=C(C=C1)C(=O)C3=CC=CC=C3N2CCCN)C
Procedure, shortened: as §1

[14] = compound: CC1=C(C=C(C=C1)NC(=O)C2=CC(=CC=C2)C(C)(C)C#N)NC3=CC4=C(C=C3)N=CN(C4=O)C
Procedure, shortened: as §1

[15] = compound: CC1=C(C=C(C=C1)NC(=O)C2=CC(=CC=C2)N(C)C)NC(=O)C3=CC=C(C=C3)O
Procedure, shortened: as §1

[16] = compound: CC1=CC=C(C=C1)SC2=C3C=C(SC3=CN=C2)C(=O)N
Procedure, shortened: as §1

Measured: log2 fold change

TCF3 (UniProt P15923)
inactive: erlotinib 0.027 | [1] -0.028 | [2] 0.067 | [3] 0.004 | [4] 0.016 | [5] 0.011 | [6] 0.07 | [7] -0.005 | [8] 0.022 | IRAK-1-4 Inhibitor I 0.04 | ibrutinib 0.001 | [9] 0.027 | ralimetinib 0.014 | [10] -0.028 | [11] -0.005 | [12] -0.034 | [13] -0.074 | [14] -0.061 | [15] -0.045 | [16] -0.016

TPP2 (UniProt P29144)
UniProt P29144, sequence (P29144 whole entry, looked up): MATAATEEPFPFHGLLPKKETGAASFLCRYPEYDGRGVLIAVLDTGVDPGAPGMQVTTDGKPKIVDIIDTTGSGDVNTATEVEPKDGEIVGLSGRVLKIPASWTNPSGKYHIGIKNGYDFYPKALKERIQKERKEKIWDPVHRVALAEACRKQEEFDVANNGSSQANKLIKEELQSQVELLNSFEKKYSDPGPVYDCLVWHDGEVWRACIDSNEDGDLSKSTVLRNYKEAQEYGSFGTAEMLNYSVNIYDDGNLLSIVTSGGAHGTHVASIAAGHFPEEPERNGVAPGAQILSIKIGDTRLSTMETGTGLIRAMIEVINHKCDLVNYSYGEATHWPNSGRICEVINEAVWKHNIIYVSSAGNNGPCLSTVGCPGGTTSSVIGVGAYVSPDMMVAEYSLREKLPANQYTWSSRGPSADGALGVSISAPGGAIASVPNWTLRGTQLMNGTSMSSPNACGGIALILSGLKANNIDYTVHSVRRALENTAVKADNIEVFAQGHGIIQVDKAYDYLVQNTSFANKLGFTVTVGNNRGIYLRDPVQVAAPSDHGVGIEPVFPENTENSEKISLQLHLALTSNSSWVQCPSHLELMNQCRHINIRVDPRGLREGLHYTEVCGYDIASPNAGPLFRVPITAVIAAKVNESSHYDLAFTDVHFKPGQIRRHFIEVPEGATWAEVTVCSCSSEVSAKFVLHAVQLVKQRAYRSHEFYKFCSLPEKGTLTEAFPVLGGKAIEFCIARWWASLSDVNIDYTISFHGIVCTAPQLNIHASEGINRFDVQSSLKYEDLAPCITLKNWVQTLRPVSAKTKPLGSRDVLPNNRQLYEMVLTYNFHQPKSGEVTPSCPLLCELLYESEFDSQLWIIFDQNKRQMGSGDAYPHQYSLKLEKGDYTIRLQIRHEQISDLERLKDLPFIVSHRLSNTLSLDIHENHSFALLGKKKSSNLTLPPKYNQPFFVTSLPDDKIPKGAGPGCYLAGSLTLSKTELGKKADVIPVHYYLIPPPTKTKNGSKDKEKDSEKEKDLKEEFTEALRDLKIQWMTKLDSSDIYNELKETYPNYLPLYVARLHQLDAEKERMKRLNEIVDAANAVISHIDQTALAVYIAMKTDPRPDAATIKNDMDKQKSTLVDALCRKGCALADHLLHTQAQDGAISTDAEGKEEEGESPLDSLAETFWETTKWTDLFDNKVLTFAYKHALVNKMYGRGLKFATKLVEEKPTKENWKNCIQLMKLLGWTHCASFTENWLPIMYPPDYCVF
inactive: erlotinib -0.001 | [1] -0.098 | [2] 0.01 | [3] 0.001 | [4] 0.006 | [5] 0 | [6] -0.02 | [7] -0.003 | [8] -0.005 | IRAK-1-4 Inhibitor I -0.002 | ibrutinib -0.018 | [9] -0.016 | ralimetinib -0.002 | [10] 0.014 | [11] -0.012 | [12] -0.013 | [13] 0.003 | [14] 0.008 | [15] 0.012 | [16] 0.002

TRAPPC9 isoform 2 (UniProt Q96Q05)
inactive: erlotinib 0.033 | [1] 0.113 | [2] -0.01 | [3] 0.006 | [4] -0.04 | [5] -0.012 | [6] -0.005 | [7] 0.027 | [8] 0.034 | IRAK-1-4 Inhibitor I 0.027 | ibrutinib 0.003 | [9] 0.019 | ralimetinib 0.055 | [10] -0.025 | [11] -0.003 | [12] -0.043 | [13] -0.023 | [14] 0.02 | [15] -0.016 | [16] -0.001

TRMT2A (UniProt Q8IZ69)
inactive: erlotinib -0.042 | [1] -0.015 | [2] -0.007 | [3] 0.012 | [4] -0.012 | [5] -0.012 | [6] -0.004 | [7] -0.005 | [8] 0.002 | IRAK-1-4 Inhibitor I -0.007 | ibrutinib 0.002 | [9] 0.005 | ralimetinib 0.026 | [10] -0.005 | [11] 0.001 | [12] 0.012 | [13] -0.007 | [14] -0.03 | [15] 0.035 | [16] 0.008

TBK1 (UniProt Q9UHD2)
UniProt Q9UHD2, sequence (Q9UHD2 whole entry, looked up): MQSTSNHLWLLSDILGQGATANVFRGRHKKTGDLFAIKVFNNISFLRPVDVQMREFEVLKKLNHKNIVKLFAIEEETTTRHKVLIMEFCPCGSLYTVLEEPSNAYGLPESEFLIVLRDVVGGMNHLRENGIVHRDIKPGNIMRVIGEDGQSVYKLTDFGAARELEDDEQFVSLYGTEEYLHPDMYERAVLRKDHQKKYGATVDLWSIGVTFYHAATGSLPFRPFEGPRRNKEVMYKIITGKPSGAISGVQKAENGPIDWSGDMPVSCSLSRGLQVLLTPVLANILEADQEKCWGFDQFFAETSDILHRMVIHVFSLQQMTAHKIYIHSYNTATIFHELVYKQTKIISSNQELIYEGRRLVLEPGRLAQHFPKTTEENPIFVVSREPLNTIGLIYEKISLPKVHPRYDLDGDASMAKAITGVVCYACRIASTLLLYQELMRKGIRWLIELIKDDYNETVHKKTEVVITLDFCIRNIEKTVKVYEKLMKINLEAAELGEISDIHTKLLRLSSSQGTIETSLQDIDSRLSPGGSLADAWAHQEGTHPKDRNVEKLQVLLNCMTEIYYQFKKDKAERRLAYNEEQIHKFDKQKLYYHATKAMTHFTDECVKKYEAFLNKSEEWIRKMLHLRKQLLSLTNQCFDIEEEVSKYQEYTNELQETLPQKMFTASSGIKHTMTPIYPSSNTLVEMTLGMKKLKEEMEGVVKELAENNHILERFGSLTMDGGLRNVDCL
inactive: erlotinib -0.005 | [1] -0.066 | [2] -0.03 | [3] 0.006 | [4] -0.067 | [5] 0.023 | [6] 0.238 | [7] 0.214 | [8] -0.047 | IRAK-1-4 Inhibitor I 0.082 | ibrutinib -0.02 | [9] 0.159 | ralimetinib -0.007 | [10] -0.035 | [11] 0.047 | [12] 0.015 | [13] -0.016 | [14] -0.034 | [15] 0.032 | [16] -0.013

TXNRD2 (UniProt Q9NNW7)
UniProt Q9NNW7, sequence (Q9NNW7 whole entry, looked up): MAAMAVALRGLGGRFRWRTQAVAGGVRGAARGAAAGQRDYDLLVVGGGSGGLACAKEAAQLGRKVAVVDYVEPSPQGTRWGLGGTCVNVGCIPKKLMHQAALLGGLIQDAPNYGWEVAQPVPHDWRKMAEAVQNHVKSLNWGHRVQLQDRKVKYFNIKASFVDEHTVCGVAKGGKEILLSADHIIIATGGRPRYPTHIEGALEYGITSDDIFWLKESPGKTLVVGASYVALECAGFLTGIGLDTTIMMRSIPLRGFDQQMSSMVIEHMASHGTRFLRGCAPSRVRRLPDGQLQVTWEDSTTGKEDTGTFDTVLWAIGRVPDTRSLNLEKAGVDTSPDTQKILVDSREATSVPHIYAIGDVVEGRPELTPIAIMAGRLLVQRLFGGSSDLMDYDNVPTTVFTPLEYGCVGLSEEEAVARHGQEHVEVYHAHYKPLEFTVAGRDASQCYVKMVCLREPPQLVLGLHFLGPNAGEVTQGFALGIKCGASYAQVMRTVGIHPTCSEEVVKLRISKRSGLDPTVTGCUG
inactive: erlotinib -0.01 | [1] -0.085 | [2] 0.049 | [3] 0.008 | [4] -0.025 | [5] 0.009 | [6] -0.031 | [7] 0.017 | [8] 0.044 | IRAK-1-4 Inhibitor I -0.007 | ibrutinib 0.014 | [9] -0.002 | ralimetinib 0.025 | [10] -0.107 | [11] 0 | [12] 0.008 | [13] -0.038 | [14] -0.014 | [15] 0.001 | [16] 0.006

TTC12 isoform 2 (UniProt Q9H892)
UniProt Q9H892, sequence (Q9H892 whole entry, looked up): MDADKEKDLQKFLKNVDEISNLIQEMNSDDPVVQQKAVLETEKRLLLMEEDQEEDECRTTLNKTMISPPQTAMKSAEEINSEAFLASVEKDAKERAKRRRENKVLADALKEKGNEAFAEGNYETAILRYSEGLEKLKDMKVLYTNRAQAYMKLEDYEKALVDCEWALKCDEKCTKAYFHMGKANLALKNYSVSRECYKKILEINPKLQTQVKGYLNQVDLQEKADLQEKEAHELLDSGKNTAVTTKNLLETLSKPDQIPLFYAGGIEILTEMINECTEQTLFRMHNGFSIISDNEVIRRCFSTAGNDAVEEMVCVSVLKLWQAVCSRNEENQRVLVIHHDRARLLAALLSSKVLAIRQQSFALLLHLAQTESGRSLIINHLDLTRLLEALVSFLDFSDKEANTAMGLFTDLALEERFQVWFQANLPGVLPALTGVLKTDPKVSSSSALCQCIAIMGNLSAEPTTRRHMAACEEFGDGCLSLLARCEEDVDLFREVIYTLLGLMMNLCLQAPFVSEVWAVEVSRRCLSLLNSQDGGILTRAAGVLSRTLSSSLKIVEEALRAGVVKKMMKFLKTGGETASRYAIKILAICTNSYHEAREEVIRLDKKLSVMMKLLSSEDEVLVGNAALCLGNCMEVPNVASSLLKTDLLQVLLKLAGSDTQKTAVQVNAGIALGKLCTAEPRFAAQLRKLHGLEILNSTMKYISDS
inactive: erlotinib 0.066 | [1] -0.051 | [2] 0.055 | [3] 0.007 | [4] -0.081 | [5] -0.037 | [6] -0.019 | [7] -0.006 | [8] 0.034 | IRAK-1-4 Inhibitor I 0.231 | ibrutinib -0.002 | [9] -0.073 | ralimetinib 0.053 | [10] 0.128 | [11] -0.032 | [12] -0.049 | [13] -0.042 | [14] 0.037 | [15] -0.14 | [16] -0.003

TOPBP1 (UniProt Q92547)
UniProt Q92547, sequence (Q92547 whole entry, looked up): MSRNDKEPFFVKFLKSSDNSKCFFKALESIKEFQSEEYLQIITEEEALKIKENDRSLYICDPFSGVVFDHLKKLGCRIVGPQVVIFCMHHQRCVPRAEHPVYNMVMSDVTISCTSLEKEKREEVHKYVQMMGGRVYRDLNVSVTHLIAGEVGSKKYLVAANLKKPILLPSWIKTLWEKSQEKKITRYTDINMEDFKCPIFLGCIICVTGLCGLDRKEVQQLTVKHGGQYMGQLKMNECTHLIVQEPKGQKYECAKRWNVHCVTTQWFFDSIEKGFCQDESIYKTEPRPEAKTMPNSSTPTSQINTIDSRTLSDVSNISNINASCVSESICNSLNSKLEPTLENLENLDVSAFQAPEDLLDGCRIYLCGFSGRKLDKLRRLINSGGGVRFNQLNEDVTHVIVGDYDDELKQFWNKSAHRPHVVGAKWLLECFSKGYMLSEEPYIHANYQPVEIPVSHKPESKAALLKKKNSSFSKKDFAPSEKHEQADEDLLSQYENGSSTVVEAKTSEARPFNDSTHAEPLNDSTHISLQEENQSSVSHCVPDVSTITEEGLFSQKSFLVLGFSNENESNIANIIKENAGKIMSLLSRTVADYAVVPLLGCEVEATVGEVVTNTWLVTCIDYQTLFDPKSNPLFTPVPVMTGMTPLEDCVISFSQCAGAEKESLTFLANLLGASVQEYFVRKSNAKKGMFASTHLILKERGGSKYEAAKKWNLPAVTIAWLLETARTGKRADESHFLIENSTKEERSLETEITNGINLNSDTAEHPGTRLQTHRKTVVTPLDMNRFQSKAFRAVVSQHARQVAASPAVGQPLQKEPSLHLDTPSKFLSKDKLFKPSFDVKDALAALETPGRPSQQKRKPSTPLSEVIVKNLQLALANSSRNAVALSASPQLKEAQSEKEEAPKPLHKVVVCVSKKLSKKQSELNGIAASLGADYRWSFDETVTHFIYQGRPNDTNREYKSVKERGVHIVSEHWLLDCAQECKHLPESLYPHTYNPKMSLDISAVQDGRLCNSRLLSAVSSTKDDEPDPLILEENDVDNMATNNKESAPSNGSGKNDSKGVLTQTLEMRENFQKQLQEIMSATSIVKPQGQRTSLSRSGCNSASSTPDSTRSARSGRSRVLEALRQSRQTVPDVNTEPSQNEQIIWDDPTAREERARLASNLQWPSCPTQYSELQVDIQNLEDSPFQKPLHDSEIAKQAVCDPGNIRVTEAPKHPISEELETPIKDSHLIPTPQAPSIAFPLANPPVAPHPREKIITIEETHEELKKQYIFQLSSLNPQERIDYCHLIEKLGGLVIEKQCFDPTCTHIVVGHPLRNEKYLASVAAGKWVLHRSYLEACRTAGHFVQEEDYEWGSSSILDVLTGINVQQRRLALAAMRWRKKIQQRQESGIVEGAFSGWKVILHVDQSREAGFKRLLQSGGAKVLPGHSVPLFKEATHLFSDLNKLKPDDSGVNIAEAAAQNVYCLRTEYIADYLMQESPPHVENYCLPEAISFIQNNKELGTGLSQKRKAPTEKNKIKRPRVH
inactive: erlotinib 0.004 | [1] -0.056 | [2] -0.034 | [3] 0.018 | [4] 0.002 | [5] 0.003 | [6] -0.009 | [7] -0.134 | [8] 0.072 | IRAK-1-4 Inhibitor I -0.006 | ibrutinib 0.012 | [9] 0.003 | ralimetinib 0.011 | [10] 0.011 | [11] 0.006 | [12] -0.02 | [13] -0.01 | [14] -0.035 | [15] 0.041 | [16] 0.055
